Among the data in PubChem BioAssay (NCATS) are activation and Potency values, retold here.

Values joined by “and” are separate entries in the source; they are usually repeats but may differ in a detail not shown here. Equal values may be shown once. Inconclusive results are not listed. Values without a mark were called inactive. Active and inactive are the calls of the source. Unless noted, calls follow the shape of the dose curve; as a rule, active = well fitted curve in the direction sought with a large enough effect; inconclusive = small, poorly fitted or top-dose-only effect, or another doubt; inactive = no such curve, though single readings can be large; an effect the other way counts as inactive or inconclusive.

Test [1] has as its target Cellular tumor antigen p53 (Homo sapiens) (UniProt P04637). Kind of test: Primary qHTS for small molecule compounds that upregulate eGFP-tagged delta133p53alpha (in N-terminal) cells. (AID 2060322).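 Also: series mostly up to about 56 µM; 0% = DMSO vehicle and 100% = reference activator; nearly all actives have a fitted effect of over 75% in size.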 The note with it: NCI-H358 eGFP-delta133p53alpha fluorescence, 24 h; activation: active compounds read high. In short, it runs like this:
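NCI-H358 cells pre-induced 24 h with 10 ng/ml doxycycline to express N-terminal eGFP-delta133p53alpha, then dosed 24 h at 37C without doxycycline; fixed, Hoechst-stained, GFP intensity by laser scanning cytometry, normalized to DMSO (0%) and 57.5 uM 5-azacytidine (100%).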
In general terms: In qHTS, concentration-response curves come from the screen itself.

The target is the same in test [2]. Description: Primary qHTS for small molecule compounds that upregulate eGFP-tagged delta133p53alpha (in C-terminal) cells. (AID 2060324).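 Also: 0% = DMSO wells and 100% = 57.5 µM 5-azacytidine.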 In short, it runs like this:
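NCI-H358 cells pre-induced 24 h with 100 ng/ml doxycycline to express delta133p53alpha-eGFP, then dosed in doxycycline-free medium for 24 h at 37C. Fixed, Hoechst-stained; GFP intensity by laser scanning cytometry, normalized to DMSO wells.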

In test [3] the target is Aldehyde dehydrogenase, mitochondrial (Homo sapiens) (UniProt P05091). Description: qHTS for Inhibitors of the Aldehyde Dehydrogenase Family (ALDH2) Validation screens (AID 2061302; active = well fitted inhibition curve with a large enough effect; title and protocol of this record describe different tests; also: potency is read from the fitted curve at half-maximal effect).
Test [4] shares this target. Kind of test: qHTS for Inhibitors of the Aldehyde Dehydrogenase Family (ALDH2) Confirmatory screens (AID 2061303; active = well fitted inhibition curve with a large enough effect; title and protocol of this record describe different tests; also: % is scaled to controls: 0 for no effect and ±100 for the full control effect; nearly all actives have a fitted effect of over 45% in size).
The nature of test [5]: qHTS for Inhibitors of the Aldehyde Dehydrogenase Family (ALDH1A2, ALDH1A3, ALDH2, ALDH3A1) (AID 2061307). Also: % is scaled to controls: 0 for no effect and ±100 for the full control effect; nearly all actives have a fitted effect of over 50% in size.
In test [6] the target is Retinaldehyde dehydrogenase 3 (Homo sapiens) (UniProt P47895). Kind of test: qHTS for Inhibitors of the Aldehyde Dehydrogenase Family (ALDH1A3) Confirmatory screens (AID 2061311). Also: % is scaled to controls: 0 for no effect and ±100 for the full control effect; nearly all actives have a fitted effect of over 60% in size.
Test [7] addresses Retinal dehydrogenase 2 (Homo sapiens) (UniProt O94788). Kind of test: qHTS for Inhibitors of the Aldehyde Dehydrogenase Family (ALDH1A2) Confirmation screens (AID 2061314). Also: nearly all actives have a fitted effect of over 65% in size.
The target in test [8] is Aldehyde dehydrogenase 1A1 (Homo sapiens) (UniProt P00352). Description: qHTS for Inhibitors of the Aldehyde Dehydrogenase Family (ALDH1A1) Confirmatory screens (AID 2061316). Also: nearly all actives have a fitted effect of over 65% in size.
In test [9] the target is Retinaldehyde dehydrogenase 3 (Homo sapiens) (UniProt P47895). Description: qHTS for Inhibitors of the Aldehyde Dehydrogenase Family (ALDH1A3) Validation screen (AID 2061312). Also: % is scaled to controls: 0 for no effect and ±100 for the full control effect; nearly all actives have a fitted effect of over 45% in size.
Test [10] has the same target. Kind of test: qHTS for Inhibitors of the Aldehyde Dehydrogenase Family (ALDH1A3) Primary screen (AID 2061315).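 Also: plate controls were DMSO vehicle for no effect and reference inhibitor for full effect.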

Chain of Cellular tumor antigen p53 (Homo sapiens) (P04637 whole entry, looked up): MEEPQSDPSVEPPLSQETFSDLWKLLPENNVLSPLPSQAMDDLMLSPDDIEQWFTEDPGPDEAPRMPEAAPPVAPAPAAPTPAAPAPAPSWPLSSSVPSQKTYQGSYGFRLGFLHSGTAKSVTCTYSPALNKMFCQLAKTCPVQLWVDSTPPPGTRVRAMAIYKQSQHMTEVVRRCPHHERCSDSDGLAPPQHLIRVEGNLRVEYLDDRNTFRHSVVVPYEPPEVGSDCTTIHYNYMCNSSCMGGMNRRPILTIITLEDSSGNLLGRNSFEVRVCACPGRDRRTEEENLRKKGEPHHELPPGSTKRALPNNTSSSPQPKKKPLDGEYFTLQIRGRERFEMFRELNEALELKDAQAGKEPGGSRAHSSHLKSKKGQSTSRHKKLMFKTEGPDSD

For `NC(Cc1ccc(Cl)cc1)C(=O)O` (stereo not given), the activation in test [1] is -15.1% and -12.2%. Besides, the Potency entry in test [2] and in [3] was “inactive” in each case.

In the case of `CCCCCC[C@@H]([C@@H](C)O)n1cnc2c(N)ncnc21`, the activation in test [1] is -41.6%. Further, the Potency result in test [2] and in [3] was “inactive” in each case.

Regarding `Cc1scc2c1N(C(=O)CN1CCN(C)CC1)c1ccccc1NC2=O`, the activation in test [1] is -13.4% and -3.34%. The Potency entry in [2], in test [3], in [4], in [5], in test [6] and in test [7] was “inactive” each time.

Turning to `CCCCCCN(CCCCCC)C(=O)Cc1c(-c2ccc(F)cc2)[nH]c2ccccc12`, the activation in test [1] is -10.8%. Besides, the Potency result in [2], in test [4], in [5], in test [6], in test [7] and in test [8] was “inactive” in each case. For the same compound, the Potency in [3] was 10 µM (active).

`Cc1cccc(C(=O)NCN2CCN(c3ccccc3C#N)CC2)c1`: in test [1], the activation is -16.7%. Further, the Potency entry in test [2] and in test [3] was “inactive” throughout.

In the case of `CN1CCN(CC(=O)N2c3ccccc3C(=O)Nc3cccnc32)CC1`, the activation in [1] is -10% and 3.74%. Moreover, the Potency result in [2], in [3], in test [4], in test [5], in [6] and in test [7] was “inactive” in each case. Further, the Potency result in test [8] was “inactive”.

For `CCOC(=O)c1cnc2c(cnn2CC)c1NN=C(C)C`, the activation in test [1] was 11.7% and -44.5%. In addition, the Potency result in test [2], in test [3], in [4] and in test [5] was “inactive” throughout.

Consider `[N-]=[N+]=Nc1ccc(C(=O)CSC[C@H](NC(=O)CC[C@H](N)C(=O)O)C(=O)NCC(=O)O)cc1`, for which the activation in [1] was -38.2%. Moreover, the Potency entry in [2] and in test [3] was “inactive” in each case.

Turning to `NC(C(=O)N[C@@H]1C(=O)N2C(C(=O)O)=C(Cl)CS[C@H]12)c1ccccc1` (stereo not given in full), the activation in test [1] was 6.44%. In addition, the Potency entry in [2] and in test [3] was “inactive” throughout.

Regarding `CNc1cc(NS(=O)(=O)c2ccc(N)cc2)nc(NC)n1`, the activation in test [1] was -5.43%. Besides, the Potency result in [2] and in [3] was “inactive” each time.

As for `Nc1c(S(=O)(=O)O)cc(Nc2ccc(Nc3nc(Cl)nc(Nc4ccc(S(=O)(=O)O)cc4)n3)c(S(=O)(=O)O)c2)c2c1C(=O)c1ccccc1C2=O`, the activation in test [1] was -2.44%. Further, the Potency entry in [2] and in test [3] was “inactive” in each case.

With `CCCn1cnc2c1c(=O)n(CCCCC(C)=O)c(=O)n2C`, the activation in test [1] was 0.837% and -17.3%. In addition, the Potency result in test [2], in test [3], in test [4], in [5], in test [6] and in test [9] was “inactive” throughout. Moreover, the Potency entry in test [7] and in [8] was “inactive” in each case.

Turning to `CSc1ccc2c(c1)C(N1CCN(C)CC1)Cc1ccccc1S2` (stereo not given), the activation in test [1] was 48%. Also, the Potency entry in [2] and in [3] was “inactive” each time.

With `Oc1cc2c(cc1O)C(c1ccccc1)CNCC2` (stereo not given), the activation in [1] is 5.86%. For the same compound, the Potency entry in [2] and in [3] was “inactive” in each case.

Consider `Nc1ccn([C@H]2O[C@H](CO)[C@@H](O)C2(F)F)c(=O)n1`, for which the activation in test [1] was 7.37%. Moreover, the Potency entry in test [2] and in test [3] was “inactive” in each case.

Take `Nc1ncnc2c1ncn2C1CCCC1`: the activation in test [1] is -5.11%. Further, the Potency result in test [2] and in test [3] was “inactive” each time.

Consider `COc1cc2c(CCNC(C)=O)c[nH]c2cc1O`, for which the activation in test [1] is -10.8%. The Potency entry in test [2] and in [3] was “inactive” throughout.

As for `Cc1cccc(/C=C/c2ccccc2)n1`, the activation in test [1] was -2.77%. For the same compound, the Potency entry in test [2] and in test [3] was “inactive” throughout.

As to `CCCC[C@@]1(C2CCCC2)Cc2cc(OCC(=O)O)c(Cl)c(Cl)c2C1=O`, the activation in test [1] is -7.36%. Further, the Potency result in test [2] and in [3] was “inactive” in each case.

As to `NC1CCN(O)C1=O` (stereo not given), the activation in [1] was -20%. Further, the Potency entry in [2] and in [3] was “inactive” each time.

For the compound `C#CCN(C)Cc1ccccc1`, the activation in test [1] was 2.82% and -8.29%. In addition, the Potency result in test [2] and in [3] was “inactive” throughout.

Take `CCN(CC)CCNC(=O)c1ccc(NS(C)(=O)=O)cc1`: in [1], the activation was -1.7%. The Potency result in test [2] and in test [3] was “inactive” in each case.

For `OCCN1CCN(CCCN2c3ccccc3C=Cc3ccccc32)CC1`, in [1], the activation is -10.7% and -5.62%. In addition, the Potency result in [2] and in [3] was “inactive” in each case.

`CN(CCCOc1ccc(Cc2ccccc2)cc1)CCC(=O)O`: the activation in [1] is -0.922% and -7.16%. The Potency result in test [2], in test [3], in test [4], in test [5], in test [6] and in test [9] was “inactive” in each case. For the same compound, the Potency entry in test [10] was “inactive”.

On to `Oc1cc2c(c(Cl)c1O)CCNCC2c1ccccc1` (stereo not given), for which, in test [1], the activation was -28%. Also, the Potency entry in test [2] and in test [3] was “inactive” each time.

For the compound `O=C(CCCN1CCC(O)(c2cccc(C(F)(F)F)c2)CC1)c1ccc(F)cc1`, in test [1], the activation is 13.4% and 14.3%. In addition, the Potency result in test [2] and in [3] was “inactive” in each case.

For `CC1CN(S(=O)(=O)c2cccc3cnccc23)CCN1` (stereo not given), the activation in test [1] was -66.5%. For the same compound, the Potency result in test [2], in [3], in [4], in test [5], in test [6] and in [7] was “inactive” throughout. In addition, in test [8], the Potency entry is “inactive”.

`O=C(O)COCCN1CCN(C(c2ccccc2)c2ccc(Cl)cc2)CC1` (stereo not given): the activation in test [1] is 0.565% and 21.7% and -7.29%. For the same compound, the Potency result in [2] and in [3] was “inactive” throughout.

As to `C=CCN1CCc2c(cc(O)c(O)c2Br)[C@@H](c2ccccc2)C1`, the activation in [1] is -46.3%. Besides, the Potency entry in [2] and in test [3] was “inactive” in each case.

Consider `Nc1nc2c(cnn2CCc2ccccc2)c2nc(-c3ccco3)nn12`, for which the activation in test [1] was -28.5%. In addition, the Potency result in [2] and in test [3] was “inactive” in each case.

With `NS(=O)(=O)c1cc2c(cc1Cl)NC(C1CC3C=CC1C3)NS2(=O)=O` (stereo not given), the activation in test [1] is -1.69% and -18.7%. Besides, the Potency result in test [2] and in test [3] was “inactive” in each case.
